Source: PubChem (The Scripps Research Institute Molecular Screening Center)
DAX1 inh-1 – DAX1 (NR0B1) inhibition, primary screen; HEK293T StAR-luciferase reporter, SF-1/DAX-1 repression relief; 370,000 compounds, 1.1% hits; inhibition, % at 6.8 µM; AID 652010;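 active = inhibition above the mean over all tested compounds plus 3 SD, cut at about 3.6% in these data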;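 note: higher inhibition means more luminescence from relief of DAX-1 repression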
DAX1 inh-2 – NR0B1 (DAX1) inhibition | P51843 | HEK293 Gal4-DAX1 luciferase reporter, luminescence | inhibition, % at 6.75 µM | 340,000 compounds, 0.99% hits | AID 504766;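 active = inhibition above the mean over all tested compounds plus 3 SD, cut at about 4.2% in these data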;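 note: inhibition shows as a rise in luminescence from relieved DAX1 repression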
Target sequence (P51843 207-470 limits assumed): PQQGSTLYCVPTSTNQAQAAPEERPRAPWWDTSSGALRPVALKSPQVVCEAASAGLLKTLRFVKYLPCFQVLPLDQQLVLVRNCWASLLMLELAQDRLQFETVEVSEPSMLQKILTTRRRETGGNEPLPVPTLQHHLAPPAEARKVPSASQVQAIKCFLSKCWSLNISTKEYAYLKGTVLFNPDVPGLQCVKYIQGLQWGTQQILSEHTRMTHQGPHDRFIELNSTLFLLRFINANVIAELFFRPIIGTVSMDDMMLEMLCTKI
SMARCA2 act – increases SMARCA2 function in MMTV reporter cells; 370,000 compounds, 1% hits; activation, % at 9.1 µM; AID 652017; MG213 cells, MMTV-luciferase reporter, dexamethasone, overnight; in the data active = activation above about 7.8%
ssDAF-12 act – activates DAF-12 receptor from parasite S. stercoralis; HEK293 ssDAF-12/GRIP1 lit1-tk-luc reporter, luminescence; % of 3 µM dafachronic acid response; activation, % at 6.8 µM; 370,000 compounds, 1% hits;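 active = activation above the mean over all tested compounds plus 3 SD, cut at about 0.9% in these data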
hcDAF12 agonist – activates DAF-12 receptor from parasite H. contortus; 370,000 compounds, 1.4% hits; activation, % at 6.8 µM; HEK293 hcDAF-12 lit1-tk-luc reporter, luminescence; 0% DMSO, 100% Δ7-dafachronic acid;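 active = activation above the mean of all tested compounds plus 3 SD, cut at about 5.5% in these data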
hgDAF-12 ag – activates the H. glycines DAF-12 receptor ligand-binding domain; 370,000 compounds, 1.8% hits; HEK293 GAL4-hgDAF12 UAS-luciferase reporter, agonist luminescence; normalized to butyrate control; activation, % at 6.8 µM;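 active = activation above a cutoff set at the mean of all screened compounds plus 3 SD, cut at about 10% in these data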
Each line names hits and unclear results; the compound was inactive in the other large screens. A selection: hits, their analogues and other compounds. The true share with any hit is near 4.8%.

COC1CCN(C(=O)c2cc(COc3ccc(-n4cncn4)cc3)on2)CC1	none
C/C(=N\NC(=O)c1ccc(Br)cc1)c1cccnc1	none
CC1=CC(=O)Nc2ccccc2S1	ssDAF-12 act 1.1, hcDAF12 agonist 5.7, hgDAF-12 ag 11.0
O=C(CSC1=NCCS1)Nc1nc2c(s1)CCCC2	SMARCA2 act 7.9
O=C(N/N=C/c1ccc(O)cc1)c1cccc(C(F)(F)F)c1	none
O=C(c1ccc2c(c1)OCCO2)N1CCCCC1	none
CC1CC(C)CN(C(=O)c2cn(C)c3ccc(S(=O)(=O)N(C)C)cc3c2=O)C1 (centres undefined)	DAX1 inh-2 4.5
COc1ccccc1N1CCN(C(=O)C(=O)N/N=C/c2cccc(O)c2)CC1	none
O=C(Nc1ccccc1Oc1ccccc1)c1ccccc1F	SMARCA2 act 9.5
Cn1cnc(S(=O)(=O)Nc2ccc(OC(F)(F)F)cc2)c1	DAX1 inh-2 5.5
CC(=O)Nc1ccc(C(=O)OCC(=O)N2CCN(C(=O)c3ccco3)CC2)cc1	none
c1ccc(-c2nc3ccccc3[nH]2)cc1	DAX1 inh-1 4.4, hgDAF-12 ag 12
O=c1[nH][nH]cc1C=Nc1ccc(Oc2ccccc2)cc1	ssDAF-12 act 6.9
Cc1c(CCOC(=O)c2ccc([N+](=O)[O-])cc2)sc[n+]1CC(=O)c1ccccc1	none
CN1CCN(c2nc(-c3ccc(C(C)(C)C)cc3)nc3ccccc23)CC1	hcDAF12 agonist 6.2
Cc1ccc(NC(=O)c2cc(S(=O)(=O)N3CCCCC3)cs2)cc1	none
CCN1CCN(C(=O)c2cc3c(s2)-c2c(C)cccc2OC3)CC1	DAX1 inh-2 5.9 (no result: DAX1 inh-1, SMARCA2 act, ssDAF-12 act, hcDAF12 agonist, hgDAF-12 ag)
O=C(Nc1ccc2oc(-c3cccc4ccccc34)nc2c1)c1ncn[nH]1	none
CN(c1ccc(OCC(=O)NCCc2ccccc2)cc1)S(=O)(=O)c1ccc(Cl)cc1	DAX1 inh-1 4.2
Cc1ccc2c(c1)CCCN2CC(=O)N(C)c1c(N)n(Cc2ccccc2)c(=O)[nH]c1=O	ssDAF-12 act 1.3
Cc1nc(NC(=O)CN2CCOCC2)sc1-c1ccccc1	none
Cc1cccc(CNC(=O)c2ccc3nc(Cc4ccccc4F)oc3c2)n1	DAX1 inh-1 3.7, hgDAF-12 ag 11
COCCCNC(=S)NNC(=O)C1CC1c1ccc(C(C)(C)C)cc1 (centres undefined)	DAX1 inh-2 5.2
CN(Cc1ccccc1)c1cc2c(c3c1ccn3C)C1CCC2O1 (centres undefined)	none (no result: DAX1 inh-2)
CS(=O)(=O)c1ccc(C(=O)NC2CCCCC2)cc1	none
CCCCCCN(C(=O)CCCCCN1C(=O)NC(c2ccc([N+](=O)[O-])cc2)C(C(=O)OCc2ccccc2)=C1C)C(C(=O)NCCCC)C1CCCCC1 (centres undefined)	none
CN(C)C(C)(C)C#CC(O)(c1ccccc1)c1ccccc1	none
O=C(Nc1ccc(N2CCOCC2)c(Cl)c1)c1ccco1	DAX1 inh-1 3.7, hgDAF-12 ag 12
CC1CCCCN1S(=O)(=O)c1cnc(Cl)c(Br)c1 (centres undefined)	none
O=C(c1cn(-c2ccccc2)nc1-c1ccc(Cl)cc1)N1CCOCC1	none
Cc1onc(-c2ccccc2Cl)c1C(=O)OCC(=O)Nc1cccc(S(=O)(=O)N(C)C)c1	none
CCO[C@@H]1OC(C(=O)NCc2nc3ccccc3[nH]2)=C[C@H](c2csc3ccccc23)[C@H]1CCCO	none
Cc1c(C(=O)O)cnc2cc(-c3ccc(Cl)cc3)nn12	ssDAF-12 act 1.1
S=c1[nH]nc(-c2ccncc2)n1/N=C/C(Cl)=C\c1ccccc1	hgDAF-12 ag 12
C=CCN(C(=O)CSc1nc2ccsc2c(=O)n1Cc1ccccn1)c1ccccc1	none
O=C(NCCc1ccccn1)c1ccc(NS(=O)(=O)c2ccc(F)cc2)cc1	none
O=C(c1ccccc1F)N1CCN(c2ccc([N+](=O)[O-])c(N3CCOCC3)c2)CC1	DAX1 inh-2 5.8
Cc1cc2c(cc1C)NC(=O)CC(c1ccccc1)=N2	hgDAF-12 ag 12
c1ccc(-c2nnc(-c3ccccn3)nn2)nc1	hgDAF-12 ag 13
O=C(OCc1ccccc1)N(CCCCN(CCCNCc1ccccc1)C(=O)OCc1ccccc1)CCCNCc1ccccc1	none
O=C(/C=C/c1ccc2c(c1)OCCCO2)c1ccccc1O	hgDAF-12 ag 11
c1ccc(-c2cc3ccccc3cn2)cc1	hcDAF12 agonist 6.2
COc1ccccc1CC(=O)Nc1ccc([N+](=O)[O-])cc1O	DAX1 inh-2 5.9
c1csc(C2C3=C(Nc4ncnn42)c2ccccc2OC3)c1 (centres undefined)	ssDAF-12 act 1.1
